Reference: PubChem BioAssay AID2551 (National Center for Advancing Translational Sciences (NCATS), 2010)
Hit rate of the full screen: of about 310,000 compounds, about 17,000 (5.5%) were called active. Where a call stands in place of a potency, no number is given. Not shown: some 11% with an inconclusive outcome. Calls come from the whole dose curve; as a rule, active = well fitted inhibition curve with a large enough effect; inconclusive = small, poorly fitted or top-dose-only effect, or effect the other way; inactive = no such curve, though single readings can be large or run the other way. For the sample, actives were picked, then their nearest neighbours and some compounds at random.

These compounds were tested against Nuclear receptor ROR-gamma (Mus musculus) (UniProt P51450) (assay: qHTS for inhibitors of ROR gamma transcriptional activity). Settings: Drosophila S2 Gal4-RORgamma UAS-luciferase reporter, 20 h; series mostly up to 53.6 µM.
In short: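 Luminescence from a UAS-regulated Photinus luciferase reporter in stably transfected Drosophila Schneider cells is measured; decreased signal marks ROR gamma inhibition. Fusion expression is induced by 700 uM copper sulfate for 20 hr.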
Note: nearly all actives have a fitted effect of over 60% in size.
Potency is the fitted concentration of half-maximal effect.

Nuclear receptor ROR-gamma (Mus musculus), sequence (P51450 whole entry, looked up, the tested form may be a part): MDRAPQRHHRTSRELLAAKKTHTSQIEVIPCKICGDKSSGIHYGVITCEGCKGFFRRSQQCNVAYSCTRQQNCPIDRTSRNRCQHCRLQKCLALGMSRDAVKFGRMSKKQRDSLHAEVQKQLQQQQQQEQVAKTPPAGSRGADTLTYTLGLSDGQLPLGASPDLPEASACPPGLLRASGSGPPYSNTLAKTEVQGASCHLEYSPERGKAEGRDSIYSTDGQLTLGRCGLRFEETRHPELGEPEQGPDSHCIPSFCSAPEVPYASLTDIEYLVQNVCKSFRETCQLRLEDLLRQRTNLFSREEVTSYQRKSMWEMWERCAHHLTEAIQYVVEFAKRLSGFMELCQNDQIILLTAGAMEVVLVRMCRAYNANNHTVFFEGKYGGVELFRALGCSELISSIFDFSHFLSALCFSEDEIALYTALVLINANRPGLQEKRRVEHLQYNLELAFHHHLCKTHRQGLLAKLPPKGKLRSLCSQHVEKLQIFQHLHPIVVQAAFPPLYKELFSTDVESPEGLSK

| SMILES | Potency |
| --- | --- |
| c1ccc(-c2nnc3n2NC(c2ccc4c(c2)OCO4)S3)cc1 (centres undefined) | 7.94 µM (active) |
| CCN1C(=NCC(C)C)N[C@@H](CCc2ccccc2)[C@H](C(=O)NCC(C)C)[C@H]1C | inactive |
| COC(=O)Cn1cc(C(=O)c2cccs2)c2ccccc21 | inactive |
| Brc1ccc(/C=N/N2CCN(C3c4ccccc4-c4ccccc43)CC2)s1 | inactive |
| COC(=O)c1ccc(S(=O)(=O)N2CCc3ccccc3C2)cc1 | inactive |
| COc1cc(C(=O)NCCOC(=O)c2cccc(N(C)C)c2)cc(OC)c1OC | inactive |
| CC(C)/C=N/NC(=O)c1cc(Br)ccc1O | 10 µM (active) |
| Cc1cccc(C(=O)Nc2nnc(Cc3c[nH]c4ccccc34)s2)c1 | inactive |
| CCc1ccc(NC(=O)CS(=O)CC(=O)NCCCc2ccccc2)cc1 (centres undefined) | inactive |
| CC(=O)Oc1ccc(-c2nc3c(C)cccc3c(=O)o2)cc1 | inactive |
| Cc1cc(C(=O)N/N=C/c2ccccc2[N+](=O)[O-])c(C)o1 | inactive |
| Cc1ccc(-c2noc(C3CCCN(C(=O)c4cccc(Cl)c4)C3)n2)o1 (centres undefined) | inactive |
| CN(C)S(=O)(=O)c1cccc(NC(=S)N/N=C/C(=O)c2ccccc2)c1 | inactive |
| CC1CC(C)CN(c2ccc(S(=O)(=O)N3CCOCC3)cc2)C1 (centres undefined) | inactive |
| CC(Sc1nnc(CNC(=O)c2ccccc2F)n1C)C(=O)Nc1nccs1 (centres undefined) | inactive |
| S=c1[nH]nc(-c2cccs2)n1/N=C/c1cn(-c2ccccc2)nc1-c1ccc(Cl)cc1 | inactive |
| COc1ccc(/C=C2\SC(=O)N(CCC(=O)NC3CCS(=O)(=O)C3)C2=O)cc1 (centres undefined) | inactive |
| Cc1ccc(C(=O)N/C(=C\c2cn(S(=O)(=O)N(C)C)c3ccccc23)C(=O)N2CCCC2)cc1 | inactive |
| CN(C)S(=O)(=O)c1cccc(NC(=O)Cc2ccsc2)c1 | inactive |
| S=C(NCc1ccc(Cl)cc1)NC12CC3CC(CC(C3)C1)C2 | 2 µM (active) |
| Cc1c(CN2CC[C@@H](N3CCN(c4ccccn4)CC3)[C@H](O)C2)[nH]c2ccc(F)cc12 | inactive |
| Cc1cc(NC(=O)CCC2COc3ccccc3O2)no1 (centres undefined) | inactive |
| CC(C)c1ccc2oc(=O)cc(CN3CCN(Cc4ccccc4)CC3)c2c1 | inactive |
| CCOc1ccc(NS(=O)(=O)c2ccc(C)c(C(N)=O)c2)cc1 | inactive |
| C/C(=N\NC(=S)NCc1ccccc1)c1ccc(Cl)cc1 | 3.55 µM (active) |
| Cc1ccc(OCCOc2cccc(/C=N/NC(N)=O)c2)cc1 | inactive |
| COC(=O)c1ccccc1NC(=O)C1CCN(C(=O)N2CCOc3ccccc32)CC1 | inactive |
| CCOc1ccc(N2CC(C(=O)NCc3ccccn3)CC2=O)cc1 (centres undefined) | inactive |
| CC(C)c1cc(C(=O)N/N=C/c2ccoc2)c(O)c(C(C)C)c1 | 5.62 µM (active) |
